Drawing on PubChem BioAssay AID720600 (Broad Institute, 2013), this text covers outcome for 2 compounds.

The assay can be described thus: cytotoxicity in SNB-19 CNS tumor cells – cell-based, Alamar Blue fluorescence, 8/24/48 h, dry powder, HRAS target identification, dose response (AID 720600). The conditions noted are these: SNB-19 viability, 8-48 h; series mostly up to 35 µM. Background: Resazurin is reduced to fluorescent resorufin, in cell work by metabolically active cells.

Measured potencies and affinities stand elsewhere. Results filed as inconclusive are left out. Activity calls are given as the source filed them.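 How the source made its calls: active means compound whose half-maximal dose for viability loss stays within twice the top tested dose at all three treatment times; inconclusive means treatment times disagree in their calls; inactive means inactive at every treatment time.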

Turning to `Cc1onc(C(=O)N2CCN(C(c3ccncc3)c3ccncc3)CC2)c1[N+](=O)[O-]`, the compound was classed as inactive.

Regarding `CCC(=O)N(c1ccc(OC)c(Cl)c1)C(C(=O)NCCc1ccccc1)c1cccs1` (configuration not stated), the compound was called inactive.
